In the library only some 1.4% were active in any assay of this set; here they are far more common.
CCT modulator: cytosolic chaperonin activity modulation; activity change, % (no concentration beside the values), hits read low; hit rate 0.3% among 360,000; purified chaperonin ATPase assay, HTRF ADP detection, 30 min; in the data active = activity change below about -30%; note: % is set by controls: 0 for no effect and ±100 for the full control effect
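First, chaperonin was dispensed at 40 nM or 20 nM final depending on batch activity. Next, compounds were pinned at 76 uM and ATP added at 10 uM. After 30 min at 37 °C, ADP detection reagents ran 30 min at ambient temperature.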
ALOX12 inh: blocks human arachidonate 12S-lipoxygenase | P18054 | purified 12hLO, xylenol orange hydroperoxide absorbance | Potency, µM (highest dose often 108 µM), for the others: top-dose activity change, negative = inhibition, most hits filed as inhibitors | hit rate 1.1% among 580,000 | AID 1671190; note: potency is the fitted concentration of half-maximal effect; % is set by controls: 0 for no effect and ±100 for the full control effect
Target sequence (P18054 whole entry, looked up): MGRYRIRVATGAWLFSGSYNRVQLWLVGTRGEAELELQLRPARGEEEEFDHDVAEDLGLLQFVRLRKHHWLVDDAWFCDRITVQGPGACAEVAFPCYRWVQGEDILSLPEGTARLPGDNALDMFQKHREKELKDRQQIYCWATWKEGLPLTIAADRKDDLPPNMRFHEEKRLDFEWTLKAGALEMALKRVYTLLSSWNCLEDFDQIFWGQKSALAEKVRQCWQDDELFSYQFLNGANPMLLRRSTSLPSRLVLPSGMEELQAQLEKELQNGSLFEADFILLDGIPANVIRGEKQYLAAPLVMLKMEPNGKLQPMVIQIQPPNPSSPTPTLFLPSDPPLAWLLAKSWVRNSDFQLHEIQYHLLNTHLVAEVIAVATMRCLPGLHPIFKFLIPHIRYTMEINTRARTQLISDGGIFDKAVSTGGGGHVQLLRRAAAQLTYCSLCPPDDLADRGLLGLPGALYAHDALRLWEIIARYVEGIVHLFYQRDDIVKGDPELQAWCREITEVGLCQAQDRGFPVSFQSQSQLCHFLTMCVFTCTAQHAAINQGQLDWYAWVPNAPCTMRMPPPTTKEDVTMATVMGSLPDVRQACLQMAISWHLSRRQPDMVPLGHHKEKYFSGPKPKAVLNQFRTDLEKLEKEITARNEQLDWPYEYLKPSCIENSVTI
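Hydroperoxide product was detected by ferrous iron/xylenol orange as the 573 to 405 nm absorbance ratio. Arachidonic acid at 40 uM (final) was turned over for 30 min at room temperature by 150 nM human 12hLO, pH 7.0 Hepes buffer, after 15 min compound preincubation.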
MmCpn inh: M. maripaludis TRiC chaperonin inhibition; purified Mm-Cpn ATPase, ADP Transcreener TR-FRET; Potency, µM (doses to about 76.9 µM), inactives show top-dose activity, negative = inhibition, hits mostly inhibitors; hit rate 0.031% among 330,000; note: potency is the fitted concentration of half-maximal effect; % is set by controls: 0 for no effect and ±100 for the full control effect; nearly all actives have a fitted effect of over 80% in size
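ATPase turnover read by TR-FRET ADP competition (Eu cryptate antibody/ADP-d2, 665/590 nm): 10uM ATP final, 25nM Mm-CPN final, 30 min 37degC after 10-min compound preincubation, pH 7.4 Tris/KCl/MgCl2/DTT buffer.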
S-ASM inh: human S-ASM enzyme inhibition | placental ASM, HMU-PC fluorogenic substrate, 60 min | Potency, µM (doses to about 57.5 µM), without a hit: at the top dose activity change, negative = inhibition, usual class: inhibitors | hit rate 0.006% among 340,000 | P17405; note: potency is the fitted concentration of half-maximal effect
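Fluorescence read-out (Ex 386 nm, Em 447 nm) after stopping the reaction at pH 10. Enzyme: ASM from human placenta; substrate HMU-PC0, 9 uM final; 60 min, 37 °C. Compound preincubation 10 min, ambient temperature.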
PINK1 modulator: modulators of PINK1 expression | PINK1 immunofluorescence, high-content cytometry, 24 h | hit rate 0.2% among 410,000 | Potency, µM (top dose mostly 76.6 µM), without a hit: at the top dose activation (PINK1 increase), hits mostly activators; active = well fitted activation curve with a large enough effect; inconclusive = small, poorly fitted or top-dose-only effect; cell line not stated here; note: potency is the fitted concentration of half-maximal effect; % of control where 0% means no effect; nearly all actives have a fitted effect of over 65% in size
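Compound titrations (5 concentrations, 24 h) on a stable cell line; DMSO and CCCP controls. Endpoint: fixed-cell PINK1 immunofluorescence with mitochondrial, cell and nuclear markers, scanned by microplate cytometer.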
p53 reactivation: mutant p53 re-activation in reporter cells; H1299 p53-A138V BP100-luciferase reporter, luminescence, 24 h; Potency, µM (titrated, usually from 92.2 µM), for inactives: at the top dose activity change, positive = activation, actives largely listed as activators; hit rate 0.063% among 320,000; AID 504706; note: potency is the fitted concentration of half-maximal effect; % of control where 0% means no effect; nearly all actives have a fitted effect of over 45% in size
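p53-null H1299 cells stably carrying temperature-sensitive p53-A138V and a BP100-luciferase reporter were pinned with compounds (4-point, 1:5 series) and held 24 hrs at 37 deg C. Luminescence was read 10 min after detection reagent.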
The depositor's hits bear a star; i = inactive; ? = inconclusive; nt = no result given; ! = not active in a repeat; [ ] = another dose, or the depositor's remark. Unless noted, calls come from the whole dose curve; as a rule, active = well fitted curve in the direction sought with a large enough effect; inconclusive = small, poorly fitted or top-dose-only effect, or another doubt; inactive = no such curve, though single readings can be large; an effect the other way counts as inactive or inconclusive.

SMILES	CCT modulator	ALOX12 inh	MmCpn inh	S-ASM inh	PINK1 modulator	p53 reactivation
Cc1cccc(NC(=S)NCCc2c[nH]c3ccccc23)c1	-1.0	39.8µM*	0.8%	1.9%	0.1%	3.8%
CN(C)CCCN(Cc1ccccc1)C(=S)Nc1ccc(OC(F)F)cc1	-53.9*	-27.0%	-0.9%	3.3%	-1.2%	-12.6%
COc1ccc(CNC(=S)N/N=C(\C)c2ccc(OC)cc2)cc1	0.0	?	-2.0%	-8.6%	7.2%	8.5%
N#CC1(C#N)[C@H](C(N)=O)[C@H]1c1ccccc1	nt	-50.9%	nt	nt	nt	nt
Cc1sc(N2CCOCC2)nc1-c1ccc(NS(C)(=O)=O)cc1	nt	35.5µM*	nt	nt	nt	nt
CCOC(=O)N1CCN(CC(=O)Nc2cccc(Br)c2)CC1	1.9	-3.8%	-0.1%	4.8%	-2.7%	-4.4%
O=C(OCc1c(F)cccc1Cl)c1cnccn1	-40.4*	-14.1%	0.8%	-0.1%	-0.9%	-2.8%
COc1ccc(C2=Nc3ccccc3N(C(=O)c3ccc(C)cc3)C2C(=O)NCc2ccccc2)cc1 (centres undefined)	nt	3.55µM*	nt	nt	nt	nt
O=C(c1cc(-c2ccco2)[nH]n1)N1CCN(c2ccccc2)CC1	nt	4.9%	nt	nt	nt	nt
O=C(Nc1cccc(C(=O)N2CCCC2)c1)C1CCCC1	1.0	100.8%	nt	-0.2%	0.6%	nt
N#C/C(=C(/O)c1cccc(F)c1)c1nc2ccccc2s1	2.2	0.0%	-0.6%	-4.9%	39.8µM*	?
CC(Oc1ccccc1)c1nc(-c2cccc(Br)c2)no1 (centres undefined)	nt	-2.0%	nt	nt	nt	nt
Cc1ccccc1N1CCN(CCC(=O)Nc2ccc(F)cc2)CC1	0.1	17.8µM*	-1.4%	-0.2%	8.7%	5.1%
CC(C)Sc1oc(-c2ccco2)nc1S(=O)(=O)c1ccc(F)cc1	-0.2	28.2µM*!	-10.7%	-1.6%	6.8%	-4.1%
CCSc1oc(-c2ccc(F)cc2)nc1S(=O)(=O)c1ccc(C)cc1	nt	39.8µM*!	nt	nt	0.7%	nt
COc1ccc(C)cc1NC(=O)c1cnc(N2CCOCC2)c2ccccc12	nt	2.6%	nt	nt	nt	nt
CCN(Cc1ccco1)C(=O)c1cc2cc(Br)ccc2[nH]1	nt	17.8µM*	nt	nt	nt	nt
S=C(NCCc1c[nH]c2ccccc12)Nc1ccc(Br)cc1	nt	31.6µM*	nt	nt	nt	nt
Cc1ccccc1NC(=O)c1cc(-c2ccco2)nc2ccccc12	-0.7	?	nt	91.8%	1.8%	nt
CCOc1ccc(-c2[nH]ncc2Oc2ccccc2OCC)c(O)c1	-73.5*	0.0%	2.5%	-6.6%	5.7%	2.0%
Cc1cc(C)c2cc3c(N)c(C(=O)N4CCc5ccccc5C4)sc3nc2c1	0.5	-62.1%	-3.2%	-11.8%	nt	-10.3%
O=S(=O)(Nc1ccc2oc(-c3ccc(Cl)cc3)nc2c1)c1ccccc1	nt	-14.7%	nt	nt	nt	nt
CN(Cc1cccc(Cl)c1)C(=O)C1CCC(=O)N(C2CC2)C1 (centres undefined)	-76.2*	1.0%	-0.6%	0.4%	-1.6%	7.8%
FC(F)Oc1ccc(NC(=S)NCc2nc3ccccc3[nH]2)cc1	-37.1*	-1.5%	1.7%	3.9%	2.7%	14.3%
c1cc2c(cc1C1CCCN1Cc1nnnn1C1CC1)OCCO2 (centres undefined)	nt	0.3%	nt	nt	nt	nt
SMILES	CCT modulator	ALOX12 inh	MmCpn inh	S-ASM inh	PINK1 modulator	p53 reactivation
CNC(=O)c1ccc(NS(=O)(=O)c2ccc(NC(C)=O)cc2)cc1	nt	-0.5%	nt	nt	nt	nt
CCOC(=O)C1CCN(S(=O)(=O)c2ccc3c(c2)CC(=O)N3C)CC1	-1.4	44.7µM*	-1.2%	3.7%	0.7%	-1.4%
CCCc1noc(-c2ccn3c(CNC(=O)c4ccc(CC)cc4)nnc3c2)n1	nt	39.8µM*	nt	nt	nt	nt
O=C(c1cncn1-c1ccc(F)cc1)N1CCN(CCN2CCCC2)CC1	nt	5.4%	nt	nt	nt	nt
O=C(O)c1ccc(N/N=C/c2ccc(F)c(F)c2)cc1	-0.9	?	-0.5%	-2.7%	2.0%	24.9%
Cc1nn(Cc2ccc(F)cc2)c(C)c1NC(=O)Nc1ccc2c(c1)OCO2	nt	1.4%	nt	nt	nt	nt
Cn1ccc2c(N3CCCC3)cc3c(c21)C1CCC3C1 (centres undefined)	2.8	44.7µM*	nt	nt	3.6%	nt
COC(=O)CSCc1nc2ccccc2[nH]c1=O	-32.5*	?	-3.1%	24.2%	0.6%	9.6%
Oc1c(I)cc(Cl)c2cccnc12	0.4	11.2µM*	0.3%	-10.2%	5.1%	15.8%
CCOc1ccccc1Oc1coc2cc(OS(C)(=O)=O)ccc2c1=O	nt	4.6%	nt	nt	nt	nt
O=C(Nc1nc(-c2ccco2)c(-c2ccco2)s1)C1CCC1	-4.1	11.2µM*	-8.2%	-0.9%	?	1.8%
O=[N+]([O-])c1ccc(NC(=S)NCCc2ccc(Cl)cc2)cc1	-2.9	?	2.4%	-20.9%	?	1.3%
Clc1ccc(OCCn2ccnc2)c(Br)c1	0.1	3.16µM*	-2.8%	-0.2%	-1.1%	-1.4%
CC(C)C[C@@H](CN1CCCC1CN1C(=S)NC[C@@H]1Cc1ccccc1)N1C[C@H](Cc2ccc(O)cc2)N(CCc2ccccc2)C1=S (some centres undefined)	0.6	?	nt	nt	1.1%	nt
COc1cc(OC)c(C2CC(=O)N3CN(C)CSC3=C2C#N)cc1OC (centres undefined)	-1.5	15.8µM*	-3.9%	4.6%	0.5%	3.3%
CN1CCN(C2=C(Cl)C(=O)N(Cc3ccccc3)C2=O)CC1	-1.6	-7.1%	-2.5%	-3.7%	-1.3%	20µM*
C=CCn1c(SCCOc2ccccc2)nnc1C(C)NC(=O)c1ccccc1 (centres undefined)	-1.1	-7.6%	1.6%	4.2%	nt	2.8%
CC1(C(=O)NS(=O)(=O)c2cccc(F)c2)CCN1C(=O)c1ccccc1CCc1ccccc1 (centres undefined)	-1.7	7.08µM*	nt	nt	2.7%	nt
CCC1CCCCN1C(=O)c1ccc2nc(Cc3ccc(OC)cc3)oc2c1 (centres undefined)	-1.6	2.6%	0.8%	0.6%	0.0%	23.2%
CCN(C(=O)CN1C(=O)NC2(CCc3ccccc32)C1=O)C1CCS(=O)(=O)C1 (centres undefined)	-33.6*	198.5%	-4.8%	13.2%	1.7%	-0.7%
C/C(=N\Nc1ccc(Cl)cc1)c1ccncc1	-1.5	?	-0.4%	-2.3%	2.8%	2.7%
Cn1c(-c2cccc(Br)c2)cnc1NCc1cccc(F)c1	nt	11.2µM*	nt	nt	10.3%	nt
Cc1cccc(NC(=O)c2c(Br)sc3c2CCCC3)c1	nt	-10.7%	nt	nt	1.7%	nt

High-throughput results from PubChem.
